Results as given in PubChem BioAssay (EPA / NIEHS).
Active and inactive are the calls of the source. Rule for the calls: active = hit-call score of the fitted dose curve at least 0.9, where 1 is the maximum; inactive = score below 0.9.

Each compound was assayed on CYP2C9 (gene 1559) (assay: LTEA_HepaRG_CYP2C9: Life Technologies and Expression Analysis (LTEA) Assay for CYP2C9 using HepaRG (AID 2283484)). Conditions: mRNA level, 48 h; actives raise or lower the signal.
Summary of the method: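 Differentiated human HepaRG cells were exposed 48 h in serum-free induction medium to eight half-log concentrations up to 100 uM in 0.5% DMSO. CYP2C9 mRNA was measured by qRT-PCR, normalized to ACTB, GAPDH and POLR2A, and fitted bidirectionally against DMSO.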

Structure (SMILES) | outcome | AC50
CC(=O)OCC(COC(C)=O)OC(C)=O | inactive | 
CCCC(=O)O | inactive | 
Cc1cc(Cc2ccc(N)c(C)c2)ccc1N | inactive | 
CCCCC(CC)CO (stereo not given) | inactive | 
CC1(C)C(=O)NC(=O)N1CO | inactive | 
O=C(O)CC(O)(CC(=O)O)C(=O)O | inactive | 
CCCCCCC(CCCCCCCCCCC(=O)OCC(COC(C)=O)OC(C)=O)OC(C)=O (stereo not given) | inactive | 
NC1CCCCC1 | inactive | 
CC(C)(O)c1ccc(CNC(=O)c2cccnc2Oc2ccc(F)cc2)cc1 | inactive | 
C=CCCCCCCCCCCCC | inactive | 
CC(C)OC(=O)C(C)(C)Oc1ccc(C(=O)c2ccc(Cl)cc2)cc1 | inactive | 
O=C(Oc1ccccc1)c1cccc(C(=O)Oc2ccccc2)c1 | inactive | 
CN(C)C(=O)NC1(c2ccccc2)CCN(CCC[C@]2(c3ccc(Cl)c(Cl)c3)CCCN(C(=O)c3ccccc3)C2)CC1 |  | 19.7 µM (active)
O=C1OC(c2ccc(O)cc2)(c2ccc(O)cc2)c2ccccc21 |  | 82 µM (active)
CC(=O)OC1CC(C)OC(C)O1 (stereo not given) | inactive | 
NCCOCCOCCN | inactive | 
O=C1O[C@H]([C@H](O)CO)C(O)=C1O | inactive | 
CCN(CC)CCOc1ccc(C(=C(Cl)c2ccccc2)c2ccccc2)cc1 |  | 80.9 µM (active)
CCCCC(CC)COP(=O)(OCC(CC)CCCC)OCC(CC)CCCC (stereo not given) | inactive | 
CC(=O)CC(c1ccccc1)c1c(O)c2ccccc2oc1=O (stereo not given) | inactive | 
C/C=C/c1ccc(OC)cc1 | inactive | 
O=C(O)c1[nH]n(-c2ccc(S(=O)(=O)O)cc2)c(=O)c1N=Nc1ccc(S(=O)(=O)O)cc1 | inactive | 
Oc1ccc(O)cc1 | inactive | 
CC(C)c1cccc(C(C)C)c1 | inactive | 
NC=O | inactive | 
CCc1nc(N)nc(N)c1-c1ccc(Cl)cc1 |  | 44.5 µM (active)
Cc1cn([C@H]2C=C[C@@H](CO)O2)c(=O)[nH]c1=O | inactive | 

What follows are compounds tested on CYP2E1 (gene 1571) (assay: LTEA_HepaRG_CYP2E1: Life Technologies and Expression Analysis (LTEA) Assay for CYP2E1 using HepaRG (AID 2283485)). Conditions: mRNA level, 48 h; actives raise or lower the signal.
Summary of the method: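 HepaRG cells in serum-free induction medium exposed 48 h to test chemicals, 8 half-log concentrations up to 100 uM in 0.5% DMSO, duplicate. CYP2E1 mRNA by qRT-PCR, normalized to ACTB, GAPDH, POLR2A; bidirectional fit versus DMSO.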

Structure (SMILES) | outcome | AC50
CC(=O)OCC(COC(C)=O)OC(C)=O | inactive | 
CCCC(=O)O | inactive | 
Cc1cc(Cc2ccc(N)c(C)c2)ccc1N |  | 24.6 µM (active)
CCCCC(CC)CO (stereo not given) | inactive | 
CC1(C)C(=O)NC(=O)N1CO | inactive | 
O=C(O)CC(O)(CC(=O)O)C(=O)O | inactive | 
CCCCCCC(CCCCCCCCCCC(=O)OCC(COC(C)=O)OC(C)=O)OC(C)=O (stereo not given) | inactive | 
NC1CCCCC1 | inactive | 
CC(C)(O)c1ccc(CNC(=O)c2cccnc2Oc2ccc(F)cc2)cc1 |  | 37.9 µM (active)
C=CCCCCCCCCCCCC | inactive | 
CC(C)OC(=O)C(C)(C)Oc1ccc(C(=O)c2ccc(Cl)cc2)cc1 | inactive | 
O=C(Oc1ccccc1)c1cccc(C(=O)Oc2ccccc2)c1 | inactive | 
CN(C)C(=O)NC1(c2ccccc2)CCN(CCC[C@]2(c3ccc(Cl)c(Cl)c3)CCCN(C(=O)c3ccccc3)C2)CC1 |  | 17.7 µM (active)
O=C1OC(c2ccc(O)cc2)(c2ccc(O)cc2)c2ccccc21 | inactive | 
CC(=O)OC1CC(C)OC(C)O1 (stereo not given) | inactive | 
O=C(O)c1cccnc1 | inactive | 
NCCOCCOCCN | inactive | 
O=C1O[C@H]([C@H](O)CO)C(O)=C1O | inactive | 
CCN(CC)CCOc1ccc(C(=C(Cl)c2ccccc2)c2ccccc2)cc1 |  | 14.6 µM (active)
CCCCC(CC)COP(=O)(OCC(CC)CCCC)OCC(CC)CCCC (stereo not given) |  | 19.3 µM (active)
CC(=O)CC(c1ccccc1)c1c(O)c2ccccc2oc1=O (stereo not given) |  | 73.8 µM (active)
C/C=C/c1ccc(OC)cc1 | inactive | 
O=C(O)c1[nH]n(-c2ccc(S(=O)(=O)O)cc2)c(=O)c1N=Nc1ccc(S(=O)(=O)O)cc1 | inactive | 
Oc1ccc(O)cc1 | inactive | 
CC(C)c1cccc(C(C)C)c1 | inactive | 
NC=O | inactive | 
CCc1nc(N)nc(N)c1-c1ccc(Cl)cc1 |  | 26 µM (active)
Cc1cn([C@H]2C=C[C@@H](CO)O2)c(=O)[nH]c1=O | inactive | 
